tim10-1 inh: growth inhibitors of tim10-1 mutant yeast, primary screen, luminescence, uHTS | S. cerevisiae tim10-1 ts strain growth, BacTiter-Glo, 24 h | inhibition, % at 20 µM | actives 2.2% (n = 330,000);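 active = inhibition of at least 40%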;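 note: mutant grown at 25 °C; 0% = DMSO wells with yeast and 100% = wells holding no yeast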
PfHsp90 set2: growth inhibition of PfHsp90-expressing yeast, primary screen, antimalarial PfHsp90 inhibitor project, S. cerevisiae, BacTiter-Glo luminescence, single point, set 2. BacTiter-Glo ATP, 48 h; yeast lacking PDR1 and PDR3 efflux regulators. inhibition, % at 9.4 µM. actives 0.32% (n = 310,000);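 active = every replicate shows inhibition above about 80%, whatever the replicate mean, limit read from the data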;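 note: 0% = DMSO neutral controls and 100% = 20 µM radicicol positive controls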
TIM10 inh: growth inhibitors of isogenic TIM10 control yeast, primary screen, counter-screen for tim10-1 yeast inhibitor project, luminescence, uHTS | AID 463195, 2010 | actives 1.4% (n = 330,000) | S. cerevisiae TIM10 strain growth, BacTiter-Glo luminescence, 24 h | inhibition, % at 10 µM;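 active = inhibition of 40% or more at the single tested concentration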;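 note: wild-type TIM10 isogenic control strain grown at permissive 25 °C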
tim23-1 inh: growth inhibitors of tim23-1 mutant yeast, primary screen, luminescence, uHTS; actives 1.3% (n = 330,000); inhibition, % at 20 µM; S. cerevisiae tim23-1 growth, BacTiter-Glo luminescence, 24 h; AID 463212, 2010;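 active = growth inhibition of the mutant yeast at or above 50%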;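 note: temperature-sensitive mutant grown at 25 °C; plate controls were DMSO-treated mutant yeast for no effect and medium wells lacking yeast for full effect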
Rce1 inhib: yeast Rce1p protease inhibitors, primary screen, biochemical, fluorescence, cell-free homogeneous; AID 2563, 2010; actives 0.27% (n = 290,000); calls only; yeast membranes, quenched prenylated peptide cleavage fluorescence; CAAX prenyl protease 2 (Saccharomyces cerevisiae (strain ATCC 204508 / S288c)), Q03530;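 active = fall in fluorescence gain of 50% or more versus controls, with final raw signal at or below 3038400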;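 note: plate controls were neutral control wells for no effect and wells lacking membranes for full effect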
Target sequence (Q03530 whole entry, looked up): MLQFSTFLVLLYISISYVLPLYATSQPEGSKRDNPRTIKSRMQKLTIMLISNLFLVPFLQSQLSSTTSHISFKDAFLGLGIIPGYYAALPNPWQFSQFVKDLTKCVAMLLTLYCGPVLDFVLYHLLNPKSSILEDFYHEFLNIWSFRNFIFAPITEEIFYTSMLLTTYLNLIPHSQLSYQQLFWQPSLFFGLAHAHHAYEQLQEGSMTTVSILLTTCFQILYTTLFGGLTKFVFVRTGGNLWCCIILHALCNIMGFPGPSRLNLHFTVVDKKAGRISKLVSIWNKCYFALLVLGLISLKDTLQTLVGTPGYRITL
* = called active by the depositor; i = inactive; · = no result shown; + = active, no number. Hits are enriched below; roughly 3.7% of the tested compounds scored in any of these assays.

SMILES	tim10-1 inh	PfHsp90 set2	TIM10 inh	tim23-1 inh	Rce1 inhib
O=C(CN1C(=O)/C(=C\c2cccc(Br)c2)Oc2ccccc21)NCC1CCCO1 (configuration not stated)	8.3	-3.5	-4.9	1.2	+
CCn1cc(/C=C(\NC(=O)c2ccccc2F)C(=O)N2CCOCC2)c2ccccc21	12.5	-19.6	10.6	11.1	+
Cc1cc(N=Nc2ccccc2C(=O)O)c(C)c(C)c1O	-90.5	99.5*	-98.1	-19.1	i
Cc1ccc([C@H]2C(C(=O)O)=CC[C@@H](c3cccs3)N2S(=O)(=O)c2ccc(C)cc2)cc1	9.5	16.1	11.6	12.5	·
Cc1ccc(NC(=O)C(C)SCC(=O)Nc2ccc(F)cc2)cc1S(=O)(=O)N1CCOCC1 (configuration not stated)	7.8	17.4	-7.1	3.2	i
Nc1cccc([N+](=O)[O-])c1	9.5	-3.1	7.1	8.3	i
COc1ccc2sc(-c3ccccc3OC)c(-c3ccc(O)cc3)c2c1	23.2	107.0*	18.4	45.3	·
O=C1CC(Sc2ncccn2)C(=O)N1c1ccccc1 (configuration not stated)	20.5	-4.9	9.8	22.2	i
CC(=O)NN1C(=O)c2ccccc2NC1c1ccoc1 (configuration not stated)	2.4	4.5	-0.2	-8.4	+
COc1cc2c(C#N)c(N3CCCCC3)nc(N)c2c(N)n1	21.7	-38.7	15.3	24.9	+
O=[N+]([O-])c1cccc(C=NNc2ccc3ccccc3n2)c1O	·	137.1*	·	·	·
Nc1c(Cl)cc(C2=NCCn3nc4cc([N+](=O)[O-])ccc4c32)cc1Cl	22.7	-2.4	7.9	10.0	·
COc1ccc(CNC(=O)C2CCCN(c3ncnc4c3nc3n4CCCCC3)C2)cc1 (configuration not stated)	2.1	-8.5	12.7	17.4	i
Cc1cccc(NC(=O)C2(c3ccc([N+](=O)[O-])cc3)CCCC2)c1	20.4	-2.9	18.1	25.2	+
N=c1c2c(ncn1Cc1ccco1)Oc1ccc3ccccc3c1C2c1ccccc1 (configuration not stated)	20.9	-33.1	39.7	15.3	+
CN1/C(=C\C=Nc2cc(S(=O)(=O)N3CCOCC3)ccc2N2CCOCC2)C(C)(C)c2ccccc21	12.3	-14.5	10.7	4.6	·
COc1ccc(C)cc1-n1nnnc1SC(C)C(=O)NC1CCCC1 (configuration not stated)	9.0	15.2	-3.6	10.9	·
C/C(=N\Nc1cccc2cccnc12)c1ccccn1	13.4	-5.8	-14.0	17.9	i
Oc1c(N=NC(=S)Nc2ccccc2F)c2ccccc2n1Cc1ccccc1F	16.7	-9.9	12.3	1.5	+
O=C(Oc1oc(-c2ccco2)nc1C=Nc1ccccc1)c1ccoc1	18.4	5.5	-2.1	10.2	i
CCCC1CCC(c2ccc(/C(N)=N/O)cc2)CC1 (configuration not stated)	-79.8	91.5*	-54.5	-85.5	·
CCOc1ccc2c(ccc(/C=C/c3cc(C)c4cccnc4c3O)[n+]2C)c1	·	114.8*	·	·	·
O=C(CN(Cc1ccccc1)C(=O)CCC(=O)Nc1nccs1)NCC1CCCO1 (configuration not stated)	-23.0	12.0	13.7	-4.3	i
O=C(Nc1ccc(F)cc1)Oc1ccccc1N1CCOCC1	-7.1	1.5	-18.4	-6.1	+
CCc1cccc(C)c1N1C(=O)CC(C)(C)CC1=O	7.3	8.1	-3.1	10.4	i
SMILES	tim10-1 inh	PfHsp90 set2	TIM10 inh	tim23-1 inh	Rce1 inhib
COc1ccc2c(n1)Sc1nc3ccccc3nc1N2	·	89.0*	·	·	i
Cc1cccc(N2CCN(C(=O)[C@H](C)N3C(=O)C4CC=CCC4C3=O)CC2)c1C (some centres not stated)	0.9	-6.6	0.2	17.1	·
CN(C(=O)COC(=O)c1cn(-c2ccccc2)nc1-c1ccccc1)C1CCS(=O)(=O)C1 (configuration not stated)	17.0	-17.8	-1.0	-2.9	+
NS(=O)(=O)c1cc(Cl)c(NC(=O)COC(=O)c2ccccn2)c(Cl)c1	-12.1	·	-4.9	-1.9	·
CCN(CC)S(=O)(=O)c1cccc(NC(=O)c2ccc(Br)cc2)c1	-9.3	96.4*	-28.1	-19.1	i
O=C(O)c1cccc(NN=C2c3ccccc3-c3ccccc32)c1	·	105.7*	·	·	i
CCc1cc2c(=O)nc3n(c2s1)Cc1ccccc1/C3=C(/O)c1cccc([N+](=O)[O-])c1	29.6	3.2	27.9	41.7	·
Cc1cc(C(=O)N[C@H](c2ccccc2)[C@@]2(C)C[C@@H]2[C@@H](C)C(=O)Nc2ccc3ccccc3c2)n(C)n1	24.0	-14.3	12.3	21.2	+
CCOC(=O)Cc1csc(NC(=S)NC(=O)c2ccc(Cl)cc2)n1	5.8	·	-2.1	2.6	i
Cc1cc(N/N=C/c2ccc(O)c(C)c2O)nc(-c2ccccc2O)n1	·	-54.8	·	·	+
COc1cccc(-c2nc(-c3ccc4c(c3)NC(=O)CO4)cs2)c1	17.9	-19.3	19.7	16.2	i
CC(C)CC(=O)NC(=S)Nc1ccc(S(=O)(=O)Nc2nccs2)cc1	11.1	10.1	-4.0	16.4	+
CCCC1COC(Cn2cncn2)(c2ccc(C)cc2)O1 (configuration not stated)	-209.0	98.6*	-61.1	-251.6	i
O=C1C(Cc2c[nH]c3ccccc23)NC(=S)N1Cc1ccccc1 (configuration not stated)	12.0	-6.3	13.7	8.7	+
CCC1CCCCN1CCCNC(=O)Cn1cnc2sc(C)c(S(=O)(=O)N3CC(C)CC(C)C3)c2c1=O (configuration not stated)	-4.1	-24.0	14.6	5.2	i
NCCCn1c(C(=O)c2cc(Cl)c(N)c(Cl)c2)c2ccc([N+](=O)[O-])cc2[n+]1[O-]	13.3	-72.1	-0.4	-12.5	i
CCC(c1nnc(SCC(=O)NC2CCCCC2)n1Cc1ccccc1)N(C)C (configuration not stated)	-7.4	-11.6	-2.4	4.1	i
O=c1ccc(N=Nc2ccccc2)ccc1O	·	124.9*	·	·	i
COC(=O)c1nc(N)sc1-c1ccc(Cl)c(Cl)c1	15.9	-27.4	24.1	35.9	+
Nc1nc(N2CCN(C(=O)c3ccco3)CC2)nc2ccccc12	-6.6	·	-20.5	2.0	+
O=[N+]([O-])c1ccc(CS(=O)c2ccccc2)cc1 (configuration not stated)	·	8.5	·	·	·
O=C(c1ccc(Cl)cc1)C1CCN(Cc2ccccc2)CC1	7.6	1.9	0.4	1.5	i
Cc1ccc(OCc2ccc(Br)cc2)c([N+](=O)[O-])n1	25.4	·	21.3	44.7	i
O=C(O)CCC(=O)c1ccc(-c2ccccc2)cc1	11.8	-1.8	5.1	13.4	+
Cc1ccc(NC(=O)c2cc(C)n(-c3cccc(C)c3)c2C)cc1	15.6	-13.1	33.8	43.4	i
COc1ccc(OC)c(NC(=O)c2cc3oc4ccccc4c3cc2O)c1	-13.3	-6.1	-8.7	-8.8	+
O=C(Nc1ccc(N2CCN(c3ccc(C(F)(F)F)cn3)CC2)nc1)c1cccs1	-17.3	3.6	-1.5	-2.3	i
Cc1ccc(NCC(=O)N=Nc2c(O)[nH]c3ccc([N+](=O)[O-])cc23)cc1	-10.4	·	-34.1	-22.0	i
Cn1cccc1/C=N/n1c(-c2ccccc2)n[nH]c1=S	10.1	-2.9	32.0	25.7	i
CCN(CC)c1nc(N)c2c(N)nc(OC)cc2c1C#N	35.1	-0.2	20.8	44.8	+
